Values joined by “and” are separate entries in the source; they are usually repeats but may differ in a detail not shown here. Equal values may be shown once. Some structures have more than one record in an assay (separate samples or runs), and their calls can disagree. Active and inactive are the calls of the source. Cut-off read from the data, not from the text of the source: active = fold change permeability below about 0.7 or above about 1.3; inactive = in between.
Assay: modulators of brain endothelial barrier permeability, primary screen, cell-based, FITC-avidin fluorescence, HTS (AID 1963498); note: test concentration not given here
Conditions: actives lie on both sides
With N[C@@]1(C(=O)O)CC[C@@H](C(=O)O)C1 the fold change permeability was 1 (inactive). For O=[N+]([O-])c1cc(O)c(O)c([N+](=O)[O-])c1, the fold change permeability was 1 (inactive). For CNc1ccc2oc(C[C@H]3O[C@@]4(CC[C@H]3C)O[C@H]([C@H](C)C(=O)c3ccc[nH]3)[C@H](C)C[C@H]4C)nc2c1C(=O)O, the fold change permeability was 1.2 (inactive). For c1ccc2c(c1)[I+]c1ccccc1-2, the fold change permeability was 1.7 (active). For Cc1cc([C@@H]2CCCN2C)on1, the fold change permeability was 1.1 (inactive). In the case of Cc1cccc(C)c1NC(=O)CN1CCCC1=O, the fold change permeability was 1 (inactive). In the case of N#CC(C#N)=Cc1ccc(O)c(O)c1, the fold change permeability was 1.2 (inactive). In the case of CCCN1CCC[C@@H]2Cc3nc(N)ncc3C[C@H]21, the fold change permeability was 1.1 (inactive). For COC[C@H]1OC(=O)c2coc3c2[C@@]1(C)C1=C(C3=O)C2CCC(=O)[C@@]2(C)C[C@H]1OC(C)=O (stereo partly specified), the fold change permeability was 1.7 (active). For Clc1cnc(Oc2ccc(Oc3ncc(Cl)cc3Cl)cc2)c(Cl)c1, the fold change permeability was 1.4 (active). For C[C@]12CCC3C(CC[C@H]4C[C@H](O)CC[C@]34C)C1CC[C@@H]2C(=O)CO (stereo partly specified), the fold change permeability was 1.1 (inactive). For C=C(C)[C@H]1CN[C@H](C(=O)O)[C@H]1CC(=O)O, the fold change permeability was 1.8 (active). With Cc1nnc2n1-c1sccc1C(c1ccccc1)=NC2 the fold change permeability was 1.1 (inactive). With CC(N)c1cccc(Cl)c1Cl (stereo unspecified) the fold change permeability was 1.1 (inactive). For CN(c1nc2ccccc2s1)C1CCN(C[C@H](O)COc2ccc(F)c(F)c2)CC1, the fold change permeability was 1.6 (active). In the case of NCC(CC(=O)O)c1ccc(Cl)cc1 (stereo unspecified), the fold change permeability was 1.1 (inactive). For O=C(O)CC[N+](=O)[O-], the fold change permeability was 0.9 (inactive). In the case of Cc1c2ccncc2c(C)c2c1[nH]c1ccccc12, the fold change permeability was 1.2 (inactive). For CN1CC[C@@]2(C)c3cc(OC(=O)Nc4ccccc4)ccc3N(C)[C@@H]12, the fold change permeability was 1.4 (active). In the case of Cc1cccc(C)c1NC1=NCCCS1, the fold change permeability was 1.9 (active). With CN(C(=O)Cc1ccc(Cl)c(Cl)c1)C(CN1CCCC1)c1cccc(OCC(=O)O)c1 (stereo unspecified) the fold change permeability was 1.1 (inactive). With Fc1ccc(C(OCCN2CCN(CCCc3ccccc3)CC2)c2ccc(F)cc2)cc1 the fold change permeability was 1.6 (active). In the case of CC[C@@H](CO)NC(=O)[C@@H]1C=C2c3cccc4c3c(cn4C)C[C@H]2N(C)C1, the fold change permeability was 0.7 (active). With CC1OC1P(=O)(O)O (stereo unspecified) the fold change permeability was 1.1 (inactive). In the case of Clc1ccc(C(Cn2ccnc2)OCc2csc3c(Cl)cccc23)c(Cl)c1 (stereo unspecified), the fold change permeability was 1.2 (inactive). In the case of CC[C@@H]1C(=O)OC[C@@H]1Cc1cncn1C, the fold change permeability was 1.3 (active) and 1.2 (inactive). For O=[N+]([O-])c1ccc2nc(N3CCNCC3)ccc2c1, the fold change permeability was 1 (inactive). For CC(=O)[C@H]1CCC2C3CC[C@H]4C[C@H](O)CC[C@]4(C)C3CC[C@@]21C (stereo partly specified), the fold change permeability was 0.9 (inactive). For CC(C)N(CCC(C(N)=O)(c1ccccc1)c1ccccn1)C(C)C (stereo unspecified), the fold change permeability was 0.9 (inactive) and 1.3 (active). In the case of COc1ccc(OC)c(C(O)C(C)N)c1 (stereo unspecified), the fold change permeability was 0.8 (inactive). In the case of COc1ccc2c(c1OC)C(=O)O[C@H]2[C@@H]1c2cc3c(cc2CCN1C)OCO3, the fold change permeability was 1.2 (inactive). With CCN1CCN(C(=O)Cc2ccc(Nc3ncc(F)c(Nc4ccc(C(=O)Nc5ccccc5Cl)cc4)n3)cc2)CC1 the fold change permeability was 1.1 (inactive). In the case of S=C(NC1CCCCC1)N1CCC(c2cnc[nH]2)CC1, the fold change permeability was 1.6 (active). With Cc1ccc(S(=O)(=O)N[C@@H](CCCCN)C(=O)CCl)cc1 the fold change permeability was 1.4 (active). For O=[N+]([O-])/C=C/c1ccc2c(c1)OCO2, the fold change permeability was 1.4 (active). For Nc1ccncc1, the fold change permeability was 0.9 (inactive).

Reference: PubChem BioAssay
